From PubChem
SMN2 splice up: enhancers of SMN2 splice variant expression; HEK293 SMN2-luciferase splicing reporter, luminescence, 30-36 h; Potency, µM (titrated, usually from 46.1 µM), inactives show top-dose activity change, positive = activation, actives largely listed as activators; actives 2.8% (n = 210,000); note: % of control where 0% means no effect; nearly all actives have a fitted effect of over 55% in size
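HEK293 cells carry an SMN2 minigene-luciferase reporter in which exon 7 inclusion puts luciferase in frame. Cells were seeded at 2000 cells/well, attached for 10-12 hours, then exposed to compounds for 30-36 hours at 37C before ONE-Glo luminescence.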
NPC1 prom act: NPC1 promoter activation; Potency, µM (titrated, usually from 9.22 µM), without a hit: at the highest dose activation, usual class: activators; actives 2.4% (n = 320,000); Huh7 NPC1 promoter luciferase reporter, 24 h; note: % of control where 0% means no effect; nearly all actives have a fitted effect of over 60% in size
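Luminescence from an NPC1 promoter-driven luciferase reporter in stably transfected Huh7 cells was measured after 24 h compound treatment at 37 °C, followed by 10 min ambient incubation with luciferase detection reagent.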
Rab9 prom act: Rab9 promoter activation; actives 2.8% (n = 320,000); Huh7 Rab9 promoter-luciferase reporter, luminescence, 24 h; Potency, µM (titrated, usually from 9.22 µM), inactives show at the highest dose activation, negative = inhibition, most hits filed as activators; note: % of control where 0% means no effect; nearly all actives have a fitted effect of over 60% in size
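Huh7 cells stably carrying Rab9 promoter–luciferase reporter, plated 1500 cells/well, compound added after 2 h and incubated 24 h at 37 °C; luciferase luminescence then read after 10 min with detection reagent.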
ELG1 repair inh: inhibitors of ELG1-dependent DNA repair in HEK293T cells; actives 2.3% (n = 330,000); Potency, µM (series often up to 46.1 µM), inactives show at the highest dose activity change, negative = inhibition, hits mostly inhibitors; AID 504467; HEK293T ELG1-luciferase reporter, luminescence, 16 h; DNA damage induced by 5-fluorouridine; note: % is set by controls: 0 for no effect and ±100 for the full control effect; nearly all actives have a fitted effect of over 55% in size
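5-Fluorouridine DNA damage + compound/DMSO, 2,000 cells/well, 16 h, 37 °C/5% CO2. ONE-Glo, 30 min RT, luminescence. Readout = decrease in reporter signal.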
FLuc counter: inhibits or activates purified firefly luciferase, miR-21 counter-screen; Potency, µM (top dose mostly 57.5 µM), inactives show at the highest dose activity change, negative = inhibition, most hits filed as inhibitors; AID 588342; P08659; purified FLuc, Km substrates, luminescence inhibition; actives 6.9% (n = 360,000);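 note: plate controls were vehicle for no effect and reference inhibitor for full effect; nearly all actives have a fitted effect of over 55% in size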
Target sequence (P08659 whole entry, looked up): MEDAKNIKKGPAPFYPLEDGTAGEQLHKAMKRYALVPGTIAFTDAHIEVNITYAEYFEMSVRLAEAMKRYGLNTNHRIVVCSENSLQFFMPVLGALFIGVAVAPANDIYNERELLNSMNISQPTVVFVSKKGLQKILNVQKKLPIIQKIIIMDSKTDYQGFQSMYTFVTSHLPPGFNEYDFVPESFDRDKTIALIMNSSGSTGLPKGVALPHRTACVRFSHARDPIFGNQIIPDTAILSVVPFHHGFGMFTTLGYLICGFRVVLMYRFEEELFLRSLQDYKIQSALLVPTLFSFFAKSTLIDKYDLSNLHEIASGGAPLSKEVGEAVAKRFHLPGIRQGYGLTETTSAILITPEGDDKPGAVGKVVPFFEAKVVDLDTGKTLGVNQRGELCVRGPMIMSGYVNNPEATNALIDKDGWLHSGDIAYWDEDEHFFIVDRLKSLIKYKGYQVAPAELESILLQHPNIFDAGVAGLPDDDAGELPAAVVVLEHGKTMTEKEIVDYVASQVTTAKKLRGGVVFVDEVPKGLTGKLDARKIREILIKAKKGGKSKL
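Purified P. pyralis luciferase, 10 nM final, with Km-level 10 uM D-luciferin and 10 uM ATP in 50 mM Tris acetate pH 7.5, 10 mM Mg acetate, 0.01% Tween-20, 0.05% BSA; 6-point qHTS titration about 60 µM downward; luminescence read.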
ELG1 genotoxic: induces genotoxicity in HEK293T cells with luciferase-tagged ELG1; HEK293T ELG1-luciferase reporter, luminescence, 16 h; Potency, µM (highest dose often 46 µM), without a hit: top-dose activity change, positive = activation, hits mostly activators; actives 1.3% (n = 330,000); note: % of control where 0% means no effect; nearly all actives have a fitted effect of over 60% in size
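Luminescence read-out: rising ELG1-luciferase signal, reflecting elevated ELG1 protein under genetic stress, flags genotoxic compounds. Cells were treated for 16 hr at 37 °C before ONE-Glo detection.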
Starred values were filed as active, the others as inactive; u = inconclusive; x = no result given; [ ] = remark or other dose. Shown are actives, neighbours in structure and some others; about 9.2% of the full set was active somewhere. Calls come from the whole dose curve; as a rule, active = well fitted curve in the direction sought with a large enough effect; inconclusive = small, poorly fitted or top-dose-only effect, or another doubt; inactive = no such curve, though single readings can be large; an effect the other way counts as inactive or inconclusive. Potency is the fitted concentration of half-maximal effect.

SMILES	SMN2 splice up	NPC1 prom act	Rab9 prom act	ELG1 repair inh	FLuc counter	ELG1 genotoxic
CCOc1ccc(C(=O)Nn2cnnc2)cc1	-2%	12%	1%	22%	-4%	1%
COc1ccc(C(=O)Nc2cccc(/C(C)=N/NC(=O)c3ccc([N+](=O)[O-])c(C)c3)c2)cc1OC	12%	1%	-3%	u	u	-12%
CCOc1cccc2sc(NC(=O)c3ccc(Br)s3)nc12	-21%	19%	16%	-29%	2.7µM*	-1%
COc1ccc(-c2cc3ccccc3cn2)cc1	x	0.63µM*	0.63µM*	u	0.85µM*	2.6µM*
COc1cccc(OC)c1C(=O)NNC(=O)c1cccc(COc2ccc3c(c2)CCC3)c1	1.4µM*	0.45µM*	0.56µM*	u	4.8µM*	0.37µM*
COc1cc(Cl)c(NS(=O)(=O)c2ccc(-c3coc(C)n3)cc2)c(OC)c1	x	x	x	x	-2%	x
Cn1cccc1C(=O)OCC(=O)Nc1ccc2[nH]c(=O)[nH]c2c1	x	x	x	u	x	4%
N#Cc1cnn2c(N)c(-c3ccc(Cl)cc3)cnc12	1%	0%	18%	11%	-6%	4%
O=C(Nc1ccc(N2CCCC2)cc1)c1ccc2ccccc2c1	2.5µM*	u	0.89µM*	u	1.3µM*	u
CN(C)c1ccc(/C=N/NC(=O)c2ccc(Cl)cc2)cc1	-8%	0%	0%	7%	u	6%
CC(=C/c1ccccc1)/C=N/NC(=O)c1ccccn1	x	0.45µM*	0.45µM*	u	0.6µM*	u
O=C(O)c1cc(C(=O)O)cc(-c2ccc(/C=c3/sc4nc5ccccc5n4c3=O)o2)c1	6%	-5%	-2%	0%	u	5%
COc1cccc(-c2nc(CS(=O)(=O)CC(=O)Nc3ccccc3C)c(C)o2)c1	x	-2%	-4%	-8%	1%	-5%
Cc1ccc(C(=O)Nc2ccc(N3CCCC3)cc2)cc1	11µM*	u	1.8µM*	u	u	u
Cc1nc2cc(-c3ccccc3)ccc2o1	-12%	8%	2%	u	12µM*	7%
COC(=O)C1=CN(c2cccc(C)c2)C=C(C(=O)OC)C1c1cc(OC)c(O)c([N+](=O)[O-])c1	-4%	-3%	-2%	1%	17µM*	-8%
COc1cccc(Nc2nc(-c3ccc(O)cc3)cs2)c1	1%	u	10%	26%	15µM*	u
COc1ccc(-c2cc(C(=O)NCCc3ccccc3)c3c(-c4ccccc4)[nH]nc3n2)cc1	x	x	x	x	0%	x
CC(=O)c1sc(NC(=O)c2cc(-c3ccccc3)nn2-c2ccccc2)nc1C	-28%	-5%	-3%	15µM*	2%	-15%
O=C(CNS(=O)(=O)c1ccccc1)N/N=C/c1ccccc1[N+](=O)[O-]	x	1%	-3%	-6%	-1%	3%
CN1CCN(NC(=O)c2cn(-c3ccccc3)nc2-c2cccs2)CC1	-6%	0%	3%	24%	u	2%
COc1ccc(/C=C2\OC(=O)c3c(OC)cccc32)cc1OC	u	2.8µM*	2.8µM*	u	1.1µM*	u
CSCC(=O)N1CCCC(CNC(=O)c2ccccc2Cl)C1 (stereo not given)	x	-2%	-10%	-2%	-4%	0%
CCN(CC(=O)NCc1cccs1)C(=O)c1cccc(S(=O)(=O)Nc2ccc(OC)cc2)c1	x	0%	-3%	10%	2%	-12%
Cc1nc2ccccc2c2oc(C(=O)Nc3ccc4c(c3)OCCO4)cc12	-13%	12%	-1%	21µM*	15µM*	-3%
SMILES	SMN2 splice up	NPC1 prom act	Rab9 prom act	ELG1 repair inh	FLuc counter	ELG1 genotoxic
CCCC(=O)Nc1nc(C(=O)OCC)cs1	-8%	9%	3%	29%	-5%	4%
COc1ccc(CNC(=O)CSc2ncc3c(n2)-c2ccc(Cl)cc2N(Cc2ccc(F)cc2)S3(=O)=O)cc1OC	x	x	x	x	0%	x
COCCCNC(=S)N/N=C/c1cccc(OC)c1O	x	10%	-26%	u	9.5µM*	-3%
CC(C)c1c(C(=O)N/N=C/c2ccc(Cl)cc2Cl)nnn1-c1nonc1N	x	3%	0%	1%	6µM*	5%
COc1ccc(NC(=O)c2cc(C3CC3)nc3c2c(C)nn3-c2ccccc2)cc1OC	x	x	x	x	-11%	x
COc1ccc(/C=N/NC(=S)Nc2ccccc2)cc1	10µM*	u	4µM*	u	11µM*	u
Cc1cc(C(=O)OCC(=O)Nc2ccccc2C#N)c(C)o1	x	-1%	0%	u	-3%	1%
N/C(=N\OC(=O)CC1CCCCC1)c1cccnc1	-5%	-3%	-2%	u	13µM*	3%
O=C(O)CSc1ccc2ccccc2n1	-9%	2%	-4%	11%	1%	-2%
Cc1cc(NC(=O)CSc2nnc(-c3cccc(Cl)c3)o2)no1	x	4%	23%	0%	1%	5%
CC1(C(=O)O)COC(c2ccc(Cl)cc2)OC1 (stereo not given)	x	-2%	-6%	0%	2%	-1%
CCCCN(CC)C(=O)CCNS(=O)(=O)c1ccc2c(c1)c(=O)n(C)c(=O)n2C	-25%	x	x	x	0%	x
CCCCOc1ccc(C2=CSC3=NCCN23)cc1[N+](=O)[O-]	x	-1%	-3%	4%	-1%	8%
COc1ccc(/C=N/NC(=O)c2cc(C(C)(C)C)[nH]n2)cc1COc1ccc(F)cc1F	-15%	-4%	-5%	16µM*	-14%	-16%
COc1ccc(-c2cc(-c3ccccc3)nc(SCC(=O)Nc3nccs3)c2C#N)cc1	x	-1%	-4%	u	13µM*	-2%
Cc1ccc(C(=O)CSc2cc(C)[nH]c(=O)n2)cc1	x	3.2µM*	4µM*	u	13µM*	u
Cc1cc(NC(=O)c2ccccc2F)ccc1-c1nc2ccccc2s1	x	x	x	x	0.67µM*	x
Nc1nc(-c2ccccc2)cn1N	-2%	8%	6%	u	-20%	-1%
CC(=O)N1CCN(c2ccc(NC(=S)NC(=O)c3ccc(C)c([N+](=O)[O-])c3)cc2)CC1	x	-2%	0%	21µM*	1%	-6%
COc1cc2ccccc2cc1C(=O)Nc1sc2c(c1C(N)=O)CCN(C(C)C)C2	x	-7%	-6%	-10%	9.5µM*	-1%
